Only some compounds are listed: those with a hit (about 4.7% of all), similar ones and a draw of the others.
MPTP block – permeability transition pore inhibition; isolated mouse mitochondria, Ca2+ swelling absorbance, 30 min; inhibition, % at 10 µM; 360,000 tested, 1.4% active; AID 602449;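 active = inhibition of 50% or more, scaled per plate between neutral and stimulator controls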
ADAM17 inh – inhibits human ADAM17 | AID 720648 | 370,000 tested, 0.83% active | P78536 | inhibition, % at 6.95 µM | recombinant ADAM17, EDANS/DABCYL FRET peptide cleavage;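 active = inhibition above the mean of compounds lying between control limits plus 3 SD, set per campaign, cut at about 8.5% in these data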
ADAM10 inh – inhibitors of human ADAM10; 370,000 tested, 0.62% active; recombinant ADAM10, EDANS/DABCYL FRET peptide cleavage, 3 h; inhibition, % at 7 µM; O14672;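 active = inhibition above a per-campaign cutoff equal to the mean of compounds falling between control-based bounds plus 3 SD, cut at about 20% in these data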
rCAG RNA binder – binds r(CAG) RNA repeats; r(CAG) RNA repeat, TO-PRO-1 dye displacement fluorescence; inhibition, % at 3 µM; 370,000 tested, 1.3% active;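 active = inhibition above the plate cutoff, the mean of all test compounds on that plate plus 3 SD, cut at about 35% in these data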;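 note: higher means more dye released from RNA so lower well fluorescence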
Pemphigus Ab inh – human desmoglein-3 autoantibody binding inhibition. P32926. binding (percent of control), % at 10 µM. 310,000 tested, 0.48% active. DSG3-coupled beads, scFv-anti-DSG3-GFP binding, flow cytometry; active compounds read low. AID 588358;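 active = binding more than 3 SD below its plate's average and above zero; inconclusive = below that plate limit but binding exactly zero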;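 note: hits lower antibody fragment binding to DSG3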
proKLK7 act – activates the human kallikrein-7 zymogen; P49862; 370,000 tested, 0.9% active; purified proKLK7, EDANS-DABCYL substrate fluorescence; 100% is mature enzyme control, 0% vehicle; activation, % at 7 µM;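 active = activation above the mean of all tested compounds plus 3 SD, computed per campaign excluding outliers beyond control limits, cut at about 13% in these data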
Target sequence (P49862 whole entry, looked up): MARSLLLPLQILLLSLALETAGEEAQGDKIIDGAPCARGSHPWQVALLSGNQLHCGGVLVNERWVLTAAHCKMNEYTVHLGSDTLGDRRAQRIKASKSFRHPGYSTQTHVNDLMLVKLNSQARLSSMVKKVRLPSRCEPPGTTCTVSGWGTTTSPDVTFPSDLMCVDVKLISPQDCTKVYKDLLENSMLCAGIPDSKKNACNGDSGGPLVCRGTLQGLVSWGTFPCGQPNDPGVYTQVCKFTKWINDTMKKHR
ADAM10 confirm – human ADAM10 inhibition, confirmation; shares compounds with ADAM10 inh; ADAM10 QFRET peptide cleavage, EDANS fluorescence; inhibition, % at 6.95 µM; 2,100 tested, 1% active; AID 743208;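 active = inhibition above about 20% chosen separately for each screening run, limit read from the data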
ADAM17 ctr – ADAM17 inhibition, counter-screen for ADAM10 exosite hits. shares compounds with ADAM10 inh. ADAM17 QFRET peptide cleavage, EDANS fluorescence. inhibition, % at 6.95 µM. 2,100 tested, 0.5% active. AID 743214;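 active = mean triplicate inhibition above the solvent-only control wells' mean plus 3 SD, cut at about 12% in these data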
ADAM10 counter – counter-screen for ADAM17 exosite inhibitors: inhibitors of human ADAM10; inhibition, % at 6.95 µM; recombinant ADAM10, EDANS/DABCYL FRET peptide cleavage, 3 h; 2,900 tested, 47% active; AID 743256; shares compounds with ADAM17 inh;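 active = mean inhibition over the triplicate runs exceeds the activity threshold set in the earlier primary screen, cut at about 20% in these data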
ADAM17 confirm – human ADAM17 inhibition, confirmation | shares compounds with ADAM17 inh | recombinant ADAM17, EDANS/DABCYL QFRET peptide cleavage | inhibition, % at 6.95 µM | 2,900 tested, 65% active;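 active = mean inhibition across replicates above the hit cutoff set in the primary screen, cut at about 8.5% in these data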
Large screens that a line does not name were inactive (follow-up assays come after a bar, where shown).

CC(C)Oc1ccc(C(=O)NC2(C(F)(F)F)NC(=O)N(CCCc3ccccc3)C2=O)cc1 (stereo not given)	ADAM17 inh 10, ADAM10 inh 25 | ADAM10 confirm inactive | ADAM17 ctr inactive | ADAM10 counter 31 | ADAM17 confirm 18
Cc1ccc(-c2csc(NC(=O)c3cccc(S(=O)(=O)N4CCN(C)CC4)c3)n2)cc1	none
Cc1ccc(OCc2nnc(SCC(=O)Nc3ccccc3-c3ccccc3)n2Cc2ccco2)cc1	none (no result: MPTP block, Pemphigus Ab inh)
CC(C)(C)c1ccc(OCCC(=O)Nc2cccc(S(=O)(=O)N3CCCC3)c2)cc1	ADAM17 inh 8.9, ADAM10 inh 22 | ADAM10 confirm inactive | ADAM17 ctr inactive | ADAM10 counter 37 | ADAM17 confirm 23
c1ccc(CN2CCC(Nc3ncnc4sccc34)CC2)cc1	none
Cc1ccc(-n2c(SCC(=O)c3ccc4ccccc4c3)nnc2-c2cccnc2)cc1	none (no result: MPTP block, Pemphigus Ab inh)
O=S1(=O)C[C@H](N2CCC(Cc3ccccc3)CC2)[C@@H](COCc2ccccc2)N1	none (no result: Pemphigus Ab inh)
O=C(O)CN1C(=O)/C(=C\c2cc(Br)ccc2OCc2ccc(Cl)cc2Cl)SC1=S	none (no result: ADAM17 inh, ADAM10 inh, rCAG RNA binder, proKLK7 act)
O=C(Nc1ccccc1Oc1ccccc1)NC1CCCCN(Cc2cccc(Cl)c2)C1=O (stereo not given)	none (no result: MPTP block, Pemphigus Ab inh)
CN(C)S(=O)(=O)c1cccc(NC(=O)COC(=O)c2cccc(S(=O)(=O)N3CCc4ccccc4C3)c2)c1	ADAM17 inh 11, ADAM10 inh 23 | ADAM10 confirm inactive | ADAM17 ctr inactive | ADAM10 counter inactive | ADAM17 confirm 12
O=C1c2ccccc2S(=O)(=O)N1Cc1nnc(-c2ccccc2Br)o1	none
O=C1CC(N(CCc2ccccc2)C(=S)Nc2cc(Cl)ccc2Cl)C(=O)N1c1c(Cl)cccc1Cl (stereo not given)	ADAM17 inh 12, ADAM10 inh 21 | ADAM10 confirm inactive | ADAM17 ctr inactive | ADAM10 counter 24 | ADAM17 confirm 13
Cc1nc2c(cnn2-c2ccccc2Cl)c(=O)n1-c1ccc(N2CCC(C)CC2)cc1	none
Cc1cc(C(=O)COC(=O)CC2Sc3ccccc3NC2=O)c(C)n1-c1ccccc1 (stereo not given)	ADAM17 inh 18, ADAM10 inh 28 | ADAM10 confirm inactive | ADAM17 ctr inactive | ADAM10 counter 21 | ADAM17 confirm 12
C[C@@H](OC(=O)c1[nH]cnc1C(=O)NCc1ccc(CNC(=O)OC(C)(C)C)cc1)c1ccccc1	ADAM17 inh 25, ADAM10 inh 40 | ADAM10 confirm inactive | ADAM17 ctr inactive | ADAM10 counter 22 | ADAM17 confirm 12
CCSc1ccc([C@@H]2[C@H]3C(=O)N(C)C(=O)[C@H]3[C@]3(C(=O)OC)CCCCN23)cc1	ADAM17 inh 18, ADAM10 inh 22 | ADAM10 confirm inactive | ADAM17 ctr inactive | ADAM10 counter inactive | ADAM17 confirm inactive
CC(C)(C)S(=O)N1Cc2cc(C(=O)NCC(F)(F)F)nc(-c3cccc(-c4cccc(F)c4)c3)c2[C@@H]1CCO (stereo not given in full)	ADAM17 inh 15, ADAM10 inh 27 (no result: Pemphigus Ab inh) | ADAM10 confirm inactive | ADAM17 ctr inactive | ADAM10 counter inactive | ADAM17 confirm inactive
O=C(CCc1c[nH]c2ccccc12)OCc1ccc(Br)cc1	ADAM17 inh 12, ADAM10 inh 23 | ADAM10 confirm inactive | ADAM17 ctr inactive | ADAM10 counter inactive | ADAM17 confirm 11
CC(C)CC(C(=O)OCC(=O)Nc1cccc(Cl)c1)N1C(=O)C2CC=CCC2C1=O (stereo not given)	ADAM17 inh 17, ADAM10 inh 35 (no result: Pemphigus Ab inh) | ADAM10 confirm inactive | ADAM17 ctr inactive | ADAM10 counter 27 | ADAM17 confirm 11
CN(C)S(=O)(=O)c1cccc(NC(=O)COC(=O)c2cn(-c3ccccc3)nc2-c2ccccc2)c1	ADAM17 inh 11, ADAM10 inh 29 | ADAM10 confirm inactive | ADAM17 ctr inactive | ADAM10 counter 31 | ADAM17 confirm 19
O=C(NCC1CC1)c1cc2c(c(-c3cccc(-c4ccccc4F)c3)n1)[C@@H](CCO)N(C(=O)CC1CC1)C2	ADAM17 inh 10, ADAM10 inh 35 (no result: Pemphigus Ab inh) | ADAM10 confirm inactive | ADAM17 ctr inactive | ADAM10 counter inactive | ADAM17 confirm 9.6
COC(=O)[C@]12C[C@H](CC(=O)N3CCSCC3)C(=O)N(CCc3ccc(OC)c(OC)c3)C1=C[C@H](C(C)C)O[C@@H]2C1CC1	none (no result: MPTP block, Pemphigus Ab inh)
Cc1ccc(S(=O)(=O)N2[C@@H](c3ccccc3F)C(C(=O)O)=CC[C@H]2c2cccc(Cl)c2)cc1	none
CN(C(=S)NC(=O)C1CCCC1)c1ccccc1	none
O=C(CN1C(=O)NC(Cc2c[nH]c3ccccc23)C1=O)Nc1cccc(S(=O)(=O)N2CCCCCC2)c1 (stereo not given)	ADAM17 inh 11, ADAM10 inh 21 | ADAM10 confirm inactive | ADAM17 ctr inactive | ADAM10 counter 28 | ADAM17 confirm 17
CN(C)c1cccc(CNC(=O)c2ccc3sc([C@@H]4O[C@H](CO)[C@H](O)[C@H](O)[C@H]4O)nc3c2)c1	none (no result: Pemphigus Ab inh)
O=C(CNc1cccc(Br)c1)Nc1ccc(S(=O)(=O)N2CCCCC2)cc1	ADAM17 inh 16, ADAM10 inh 27 | ADAM10 confirm inactive | ADAM17 ctr inactive | ADAM10 counter 32 | ADAM17 confirm 21
CCN(CC)S(=O)(=O)c1ccc(C)c(NC(=S)NNC(=O)C2CC2)c1	ADAM17 inh 9.7, ADAM10 inh 24 | ADAM10 confirm inactive | ADAM17 ctr inactive | ADAM10 counter inactive | ADAM17 confirm inactive
Cc1ccccc1-c1nc(NC(C)C)nc2ccsc12	none (no result: Pemphigus Ab inh)
Cc1ccc(-c2cc(-c3ccccc3)c3c(N)c(S(C)(=O)=O)sc3n2)cc1	none
O=C(Cc1ccc(Br)cc1)Nc1cccc(S(=O)(=O)N2CCCCC2)c1	ADAM17 inh 12, ADAM10 inh 23 | ADAM10 confirm inactive | ADAM17 ctr inactive | ADAM10 counter inactive | ADAM17 confirm inactive
